NPSR antag: neuropeptide S receptor (human) antagonism, cAMP; Q6W5P4; CHO-NPSR cells, cAMP TR-FRET, antagonist mode; Potency, µM (titrated, usually from 38.3 µM), inactives show at the highest dose activity change, negative = inhibition, hits mostly inhibitors; 1% of 220,000 active; further: potency means the concentration at half of the fitted maximal effect; nearly all actives have a fitted effect of over 50% in size
KDM4E inh: inhibitors of human JMJD2E histone demethylase; B2RXH2; JMJD2E catalytic domain, FDH-coupled NADH fluorescence (FDH is formaldehyde dehydrogenase); Potency, µM (top dose mostly 57.1 µM), for the others: at the highest dose activity change, negative = inhibition, usual class: inhibitors; 1.6% of 230,000 active; AID 2147; active means well fitted inhibition curve with a large enough effect, not every such curve was filed as active; inconclusive means small, poorly fitted or top-dose-only effect, or another doubt; inactive means no such curve, though single readings can be large or run the other way;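 further: potency means the concentration at half of the fitted maximal effect; 0% = wells with enzyme and -100% = buffer wells without enzyme; nearly all actives have a fitted effect of over 50% in size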
Target sequence (B2RXH2 1-337 limits assumed): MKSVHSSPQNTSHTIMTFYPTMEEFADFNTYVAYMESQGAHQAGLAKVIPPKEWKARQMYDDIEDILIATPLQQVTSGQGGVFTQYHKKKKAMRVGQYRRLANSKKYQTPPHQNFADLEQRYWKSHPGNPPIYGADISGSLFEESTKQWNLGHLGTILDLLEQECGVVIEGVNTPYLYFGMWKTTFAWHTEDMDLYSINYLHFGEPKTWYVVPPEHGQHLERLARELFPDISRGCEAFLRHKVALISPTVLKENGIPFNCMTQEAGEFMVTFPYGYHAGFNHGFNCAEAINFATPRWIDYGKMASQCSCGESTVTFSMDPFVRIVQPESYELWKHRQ
Sfp PPTase inh: inhibitors of Bacillus subtilis Sfp phosphopantetheinyl transferase | Q9F4F7 | Potency, µM, for inactives: largest response in the series, negative = inhibition, usual class: inhibitors | Biochemical Sfp PPTase activity, qHTS | 3.5% of 310,000 active | AID 1490;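 further: the enzyme is Sfp with the accession as filed and its product quenches rhodamine fluorescence; potency means the concentration at half of the fitted maximal effect; 0% = enzyme reaction without inhibitor and -100% = no enzyme wells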
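Fluorescence-quenching assay: 15 nM Sfp-PPTase preincubated 15 min at room temperature with compound, then 5 uM rhodamine-CoA and 12.5 uM BHQ-2-labelled YbbR peptide added. Fluorescence (ex 525/em 598 nm) read at start and after 30 min; difference gives rate.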
ALDH1A1 inh: blocks purified human ALDH1A1 activity | 7.3% of 220,000 active | P00352 | Purified ALDH1A1, NADH fluorescence, propionaldehyde substrate | Potency, µM (titrated, usually from 75.3 µM), without a hit: top-dose activity, negative = inhibition, most hits filed as inhibitors; active means well fitted inhibition curve with a large enough effect, not every such curve was filed as active; inconclusive means small, poorly fitted or top-dose-only effect, or another doubt; inactive means no such curve, though single readings can be large or run the other way;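 further: potency means the concentration at half of the fitted maximal effect; plate controls were no enzyme wells and a reference inhibitor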
Coupling enz: coupling enzyme interference in Giardia aldolase counter-screen | coupling enzyme system counterscreen, AmpLite Red fluorescence | activity change, negative = inhibition, % at 58.2 µM, hits read low | AID 2472 | 0.67% of 290,000 active; in the data active means activity change below about -30%
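Final compound at 57.5 uM, incubated 10 min at RT with coupling enzyme reagent (glyceraldehyde-3-phosphate), then 20 min with substrate and AmpLite Red detection. Fluorescence read at 525/598 nm; tests interference with the coupling assay, not aldolase inhibition.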
GoLoco inh red: inhibitors of human Gai1-RGS12 GoLoco interaction (red fluorophore) | AID 880 | Gai1:RGS12 GoLoco peptide FP, rhodamine, 10 min | P63096 | Potency, µM (titrated, usually from 61.6 µM), inactives show at the top dose activity, negative = inhibition, hits mostly inhibitors | 0.44% of 230,000 active; active means well fitted inhibition curve with a large enough effect, not every such curve was filed as active; inactive means no such curve, though single readings can be large or run the other way; further: potency means the concentration at half of the fitted maximal effect; nearly all actives have a fitted effect of over 30% in size
Target sequence (P63096 whole entry, looked up): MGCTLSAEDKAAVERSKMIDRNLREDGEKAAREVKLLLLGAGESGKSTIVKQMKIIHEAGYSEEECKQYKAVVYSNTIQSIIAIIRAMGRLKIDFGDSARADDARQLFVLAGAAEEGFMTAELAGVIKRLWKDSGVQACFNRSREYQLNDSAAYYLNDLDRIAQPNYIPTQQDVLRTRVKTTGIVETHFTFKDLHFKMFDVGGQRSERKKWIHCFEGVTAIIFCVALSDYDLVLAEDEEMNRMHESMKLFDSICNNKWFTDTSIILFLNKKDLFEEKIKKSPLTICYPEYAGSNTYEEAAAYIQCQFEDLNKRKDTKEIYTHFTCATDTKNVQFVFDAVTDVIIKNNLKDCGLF
An asterisk follows results filed as active; ! = not active in a repeat; [ ] = dose if it differs, or a comment. Rows were chosen to be rich in hits. Some 8.5% of all compounds tested hit in one or more screens of this group. Unless noted, the call rests on the fitted dose curve; in most records, active means well fitted curve in the direction sought with a large enough effect; inconclusive means small, poorly fitted or top-dose-only effect, or another doubt; inactive means no such curve, though single readings can be large; an effect the other way counts as inactive or inconclusive. Unless noted, on the % scale 0 is the no-effect control and ±100 the full control effect.

For O=C(CCN1CCc2ccccc21)c1ccc2c(c1)OCCO2 the results were NPSR antag -14%[46.1 µM], KDM4E inh -21%, Sfp PPTase inh inconclusive, ALDH1A1 inh 3.2µM*, Coupling enz -7 and GoLoco inh red 17%.
`Cc1cc(C)nc(N2CCN(c3nnnn3-c3ccccc3)CC2)n1` gave NPSR antag -9%[46.1 µM], KDM4E inh 4%, Sfp PPTase inh 20%, ALDH1A1 inh 22µM*, Coupling enz 0 and GoLoco inh red 0%.
`CN1C(=O)/C(=C2\SC(=S)N(C(CCC(=O)O)C(=O)O)C2=O)c2ccccc21` (stereo not drawn) gave NPSR antag 1%[46.1 µM], KDM4E inh 13µM*, Sfp PPTase inh -24%, ALDH1A1 inh 1.1µM*, Coupling enz -22 and GoLoco inh red -11%.
For CCCNC(=O)OC[C@@H]1O[C@H](CCO/N=C\[C@@H](C)[C@H](OCc2ccccc2)C(C)C)C=C[C@@H]1Oc1ccc(OC)cc1 the results were Sfp PPTase inh 13%, ALDH1A1 inh 15%[13.5 µM] and Coupling enz -2.
For Cn1ccnc1SCC(=O)Nc1sccc1C#N the results were NPSR antag -11%[46.1 µM], KDM4E inh 5%, Sfp PPTase inh 79µM*, ALDH1A1 inh 25µM*, Coupling enz 4 and GoLoco inh red 65%.
For O=C(CSc1ccc(Cl)cc1)NN=C1CCCCCC1 the results were NPSR antag 4%, KDM4E inh 28%, Sfp PPTase inh 13%, ALDH1A1 inh inconclusive, Coupling enz 1 and GoLoco inh red 1%.
For Cc1ccnc(SCc2cc(=O)c(OC(=O)c3cc([N+](=O)[O-])ccc3Cl)co2)n1 the results were NPSR antag -18%, KDM4E inh inconclusive, Sfp PPTase inh -11%, ALDH1A1 inh -14%, Coupling enz 1 and GoLoco inh red 6%.
COc1ccc2c(c1)CCc1c(C(=O)N3CCCc4ccccc43)noc1-2 was read as NPSR antag -25%[46.1 µM], KDM4E inh -4%, Sfp PPTase inh 2%, ALDH1A1 inh 4.5µM*, Coupling enz 2 and GoLoco inh red 3%.
For COc1ccccc1CP(=O)(c1ccccc1)c1ccccc1 the results were NPSR antag 14%[46.1 µM], KDM4E inh -1%, Sfp PPTase inh -13%, ALDH1A1 inh 4% and Coupling enz -1.
Screening Cc1ccc(CNC(=O)c2ccc(Cn3cc(-c4ccc(C)cc4)nc3-c3ccncc3)cc2)cc1 returned Sfp PPTase inh 5% and Coupling enz -1.
For S=c1[nH]nc(-c2ccccn2)n1/N=C/c1ccccc1 the results were NPSR antag -15%, KDM4E inh inconclusive, Sfp PPTase inh 40µM*, ALDH1A1 inh -15%, Coupling enz 6 and GoLoco inh red 16%.
`Cc1ccc(C)c(OCCC(=O)NCCc2ccc(F)cc2)c1` gave Sfp PPTase inh 0%.
COc1ccc(C2c3ccc(O)cc3Oc3ncn4nc(-c5ccco5)nc4c32)cc1OC (stereo not drawn) was read as NPSR antag 18%, KDM4E inh 0%, Sfp PPTase inh -6%, ALDH1A1 inh 6%, Coupling enz 2 and GoLoco inh red 15%.
Nc1c(C(=O)NC2CC2)c2nc3ccccc3nc2n1-c1ccc2c(c1)OCO2 was read as NPSR antag 9%[46.1 µM], KDM4E inh inconclusive, Sfp PPTase inh -2%, ALDH1A1 inh inconclusive, Coupling enz -22 and GoLoco inh red -49%.
Screening Cn1c(=O)cc(OCCCC(=O)NCc2ccco2)c2ccccc21 returned NPSR antag 10%[46.1 µM], KDM4E inh -4%, Sfp PPTase inh -1%, ALDH1A1 inh 20µM*, Coupling enz 3 and GoLoco inh red -1%.
Cc1nnc(SC(C)C(=O)NC2CCCc3ccccc32)n1-c1ccccc1 (stereo not drawn) was read as NPSR antag -20%[46.1 µM], KDM4E inh -2%, Sfp PPTase inh 5%, ALDH1A1 inh 6% and Coupling enz 3.
CCn1c(CCn2c3ccccc3c3ccccc32)n[nH]c1=S was read as NPSR antag -57%, KDM4E inh inconclusive, Sfp PPTase inh inconclusive, ALDH1A1 inh 28µM*, Coupling enz -4 and GoLoco inh red 5%.
For O=C1CSC(=S)N1N=C1CCCCCC1 the results were NPSR antag -8%[46.1 µM], KDM4E inh -2%, Sfp PPTase inh 18µM*, ALDH1A1 inh -7%, Coupling enz 0 and GoLoco inh red -2%.
`O=C(COC(=O)C12CC3CC(CC(C3)C1)C2)Nc1ccccc1F` gave NPSR antag -19%, KDM4E inh -1%, Sfp PPTase inh 5%, ALDH1A1 inh inconclusive, Coupling enz 2 and GoLoco inh red 6%.
Screening O=C(Nc1ccc(Cl)c([N+](=O)[O-])c1)C(NCCCO)c1ccccc1 (stereo not drawn) returned NPSR antag 7%, KDM4E inh 4%, Sfp PPTase inh 0%, ALDH1A1 inh 0.71µM*, Coupling enz 0 and GoLoco inh red 6%.
`O=C(O)c1cccc2c1-c1ccccc1/C2=N\Nc1ccccc1` gave Sfp PPTase inh 13µM* and Coupling enz 11.
Screening COC(=O)C(C)N1C(=O)S/C(=C\c2ccc(-c3ccc(C(=O)O)cc3C)o2)C1=O (stereo not drawn) returned Sfp PPTase inh -1% and Coupling enz 5.
`N#Cc1c(NC(=O)CSc2nnc(-c3ccncc3)n2CC2CCCO2)sc2c1CCCC2` (stereo not drawn) gave NPSR antag -9%[46.1 µM], KDM4E inh 2%, Sfp PPTase inh 9%, ALDH1A1 inh inconclusive, Coupling enz 10 and GoLoco inh red 2%.
CC(=O)N1c2ccc(S(=O)(=O)NCCC(=O)NCCc3cccc(C)c3)cc2CC1C (stereo not drawn) was read as Sfp PPTase inh 18%.
`CCC(=O)N1CCc2cc(S(=O)(=O)NC(Cc3ccccc3)C(=O)NC3CCCCC3)ccc21` (stereo not drawn) gave NPSR antag -12%, KDM4E inh 1%, Sfp PPTase inh 7%, ALDH1A1 inh 2%, Coupling enz 5 and GoLoco inh red -7%.
For CCN(CC)CC(=O)n1c2c(c3ccccc31)CCCC2 the results were NPSR antag -21%[46.1 µM], KDM4E inh inconclusive, Sfp PPTase inh -2%, ALDH1A1 inh 32µM*, Coupling enz -1 and GoLoco inh red 8%.
COC(=O)C1=C(C)NC(=O)/C1=C\c1cc(C)n(-c2ccccc2)c1C was read as NPSR antag -22%, KDM4E inh -11%, Sfp PPTase inh inconclusive, ALDH1A1 inh 25µM*, Coupling enz -23 and GoLoco inh red 8%.

Screening results: PubChem, National Center for Advancing Translational Sciences (NCATS)
